Test [1] in a line: antimalarial activity against Dd2 strain (AID 2302;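 active = growth inhibition above 50% at the single 2 µM test dose, taken to imply half-maximal potency below 2 µM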;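 note: 0% = DMSO untreated growth and 100% = chloroquine plus artemisinin killed control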). The note with it: P. falciparum Dd2 in RBCs, LDH growth readout, 72 h; at 2 µM; hits give high values.
Test [2] in a line: human hepatoma cell viability loss – ATP luminescence, cytotoxicity control for P. falciparum antimalarial project, primary screen (AID 2303;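 active = inhibition above 50%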;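 note: 0% = DMSO wells and 100% = digitonin-killed cells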). Particulars: HepG2 viability, 24-48 h, at 10 µM, hits give high values.
Test [3] has as its target L-lactate dehydrogenase (Plasmodium falciparum (isolate CDC / Honduras)) (UniProt Q27743). Nature of the test: PfLDH activity inhibition – cell lysate, 3D7 strain, counter-screen for P. falciparum growth inhibition project (AID 2304).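 Note: 0% = vehicle and 100% = reference inhibitor.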 Particulars: P. falciparum 3D7 crude extract, LDH APAD/NBT absorbance; at 2 µM; hits give high values.
The nature of test [4]: inhibition of 3D7 malaria parasite growth – strain 3D7 (AID 2306).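 Note: 0% = DMSO wells and 100% = chloroquine plus artemisinin control wells.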 The note with it: P. falciparum 3D7 erythrocytic growth, LDH absorbance, 72 h; at 2 µM; hits give high values.
For test [5], the target named is Calcium-dependent protein kinase 1 (Plasmodium falciparum (isolate 3D7)) (UniProt P62344). Nature of the test: PfCDPK1 kinase inhibitors, biochemical, TCAMS library (AID 1159585; cut-off not given, nearly all actives have IC50 up to about 0.98 µM;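 note: inhibitors leave more ATP so luminescence rises with inhibition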). The note with it: recombinant PfCDPK1, Kinase-Glo ATP depletion luminescence. (In Kinase-Glo more light means more ATP remaining.)
The target of test [6] is Plasmodium falciparum protein kinase 6 (PK6, PF3D7_1337100) (UniProt Q8IDW1). Nature of the test: PfPK6 kinase inhibitors, biochemical, TCAMS library (AID 1159586). Particulars: recombinant PfPK6, Kinase-Glo ATP depletion luminescence.
Test [7] deals with Protein kinase 7 (PK7), Plasmodium falciparum 3D7 (PF3D7_0213400) (UniProt Q7YTF7). Kind of test: inhibition of Plasmodium PK7 catalytic activity – biochemical, TCAMS antimalarial set, Kinase-Glo luminescence (AID 1159587). Particulars: recombinant PfPK7, Kinase-Glo ATP depletion luminescence.
Test [8] has as its target Calcium-dependent protein kinase 4 (Plasmodium falciparum (isolate 3D7)) (UniProt Q8IBS5). Kind of test: PfCDPK4 kinase inhibitors, biochemical, TCAMS library (AID 1159588; cut-off not given, nearly all actives have IC50 up to about 0.91 µM). The note with it: recombinant PfCDPK4, Kinase-Glo ATP depletion luminescence.

Drawing on PubChem BioAssay, this text covers growth inhibition, inhibition and outcome for 20 compounds.

Values without a mark were called inactive. For some of these results: Results with a measured potency or affinity are listed apart. Activity calls are given as the source filed them. Unless noted, the rule behind the calls is not given here.

For orientation: inhibition means the drop in the measured response relative to a control, in per cent.

L-lactate dehydrogenase (Plasmodium falciparum (isolate CDC / Honduras)), sequence (Q27743 whole entry, looked up): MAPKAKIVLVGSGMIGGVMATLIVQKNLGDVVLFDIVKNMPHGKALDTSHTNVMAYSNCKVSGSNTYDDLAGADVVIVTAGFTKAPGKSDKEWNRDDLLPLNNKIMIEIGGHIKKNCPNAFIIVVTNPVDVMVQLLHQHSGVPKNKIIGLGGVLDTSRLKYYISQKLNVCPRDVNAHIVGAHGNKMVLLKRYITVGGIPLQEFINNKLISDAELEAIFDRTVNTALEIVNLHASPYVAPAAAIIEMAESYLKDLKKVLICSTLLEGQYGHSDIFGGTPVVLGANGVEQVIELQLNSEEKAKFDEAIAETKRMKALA
Calcium-dependent protein kinase 1 (Plasmodium falciparum (isolate 3D7)), sequence (P62344 whole entry, looked up): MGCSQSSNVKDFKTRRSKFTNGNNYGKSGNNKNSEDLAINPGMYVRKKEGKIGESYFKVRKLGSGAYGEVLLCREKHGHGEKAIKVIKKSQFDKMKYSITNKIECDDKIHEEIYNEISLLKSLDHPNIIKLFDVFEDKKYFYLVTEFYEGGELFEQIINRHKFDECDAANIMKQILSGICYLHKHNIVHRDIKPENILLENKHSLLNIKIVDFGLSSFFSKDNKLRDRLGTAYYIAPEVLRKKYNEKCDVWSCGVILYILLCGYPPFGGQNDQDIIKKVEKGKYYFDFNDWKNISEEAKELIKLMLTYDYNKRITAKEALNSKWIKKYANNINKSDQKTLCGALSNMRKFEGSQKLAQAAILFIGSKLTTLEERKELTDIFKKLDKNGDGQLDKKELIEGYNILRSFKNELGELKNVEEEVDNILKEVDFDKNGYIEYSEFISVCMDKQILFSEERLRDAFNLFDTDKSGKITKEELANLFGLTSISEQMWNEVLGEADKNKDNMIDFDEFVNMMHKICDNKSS
Calcium-dependent protein kinase 4 (Plasmodium falciparum (isolate 3D7)), sequence (Q8IBS5 whole entry, looked up): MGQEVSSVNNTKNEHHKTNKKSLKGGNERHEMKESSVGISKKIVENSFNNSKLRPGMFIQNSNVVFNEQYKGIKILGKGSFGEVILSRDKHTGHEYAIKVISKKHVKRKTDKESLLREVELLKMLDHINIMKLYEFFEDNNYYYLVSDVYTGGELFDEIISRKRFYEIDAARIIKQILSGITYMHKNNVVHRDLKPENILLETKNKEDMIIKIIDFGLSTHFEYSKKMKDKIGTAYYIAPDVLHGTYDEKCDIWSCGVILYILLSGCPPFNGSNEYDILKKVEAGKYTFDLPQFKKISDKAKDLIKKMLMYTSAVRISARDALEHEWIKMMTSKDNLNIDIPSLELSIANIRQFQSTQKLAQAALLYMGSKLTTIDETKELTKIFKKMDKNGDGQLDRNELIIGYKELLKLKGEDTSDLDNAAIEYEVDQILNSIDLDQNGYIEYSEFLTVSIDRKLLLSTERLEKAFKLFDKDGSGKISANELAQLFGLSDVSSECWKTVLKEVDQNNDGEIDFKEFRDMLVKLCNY
Protein kinase 7 (PK7), Plasmodium falciparum 3D7 (PF3D7_0213400), sequence (Q7YTF7 1-343): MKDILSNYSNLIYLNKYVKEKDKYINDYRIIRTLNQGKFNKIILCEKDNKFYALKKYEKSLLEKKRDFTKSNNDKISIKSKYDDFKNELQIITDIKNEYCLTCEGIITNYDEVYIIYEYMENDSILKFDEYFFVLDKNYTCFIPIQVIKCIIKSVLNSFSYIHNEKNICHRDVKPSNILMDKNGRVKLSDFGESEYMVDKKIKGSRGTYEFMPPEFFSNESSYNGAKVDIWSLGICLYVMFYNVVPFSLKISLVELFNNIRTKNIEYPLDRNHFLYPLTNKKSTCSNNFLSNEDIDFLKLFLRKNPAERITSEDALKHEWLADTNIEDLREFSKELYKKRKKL
Plasmodium falciparum protein kinase 6 (PK6, PF3D7_1337100), sequence (Q8IDW1 1-305): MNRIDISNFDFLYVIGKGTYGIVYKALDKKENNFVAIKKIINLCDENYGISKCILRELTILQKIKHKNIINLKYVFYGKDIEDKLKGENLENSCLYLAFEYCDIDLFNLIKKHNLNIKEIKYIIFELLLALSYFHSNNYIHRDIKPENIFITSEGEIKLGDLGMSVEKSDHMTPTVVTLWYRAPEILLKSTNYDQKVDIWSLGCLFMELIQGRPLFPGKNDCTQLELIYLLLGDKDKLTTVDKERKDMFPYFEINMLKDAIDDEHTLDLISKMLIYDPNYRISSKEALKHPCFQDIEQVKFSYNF

For `COc1ccc(CN2CCCC(N3CC4(OC3=O)c3ccccc3-c3ccccc34)C2)c(O)c1` (stereo not given), the results for the growth inhibition in test [1] and in test [4] were 34% and 92% (active), respectively. Moreover, the inhibition is 14% in test [2] and 7% in test [3]. Besides, the result in test [5], in test [6], in test [7] and in test [8] was inactive.

Take `COc1cc(Nc2nc(N)c3cc(OC)c(OC)cc3n2)cc(OC)c1`: the growth inhibition in test [1] was 102% (active); in test [4], 101% (active). Further, the figures for the inhibition in test [2] and in test [3] were 7% and 4%, respectively. Moreover, the result in test [5], in test [6], in test [7] and in test [8] was inactive.

For `CCOC(=O)NCC(=O)Nc1cccc(-c2cccc(-c3nc4c(C)cccc4[nH]3)c2)c1`, the results for the growth inhibition in test [1] and in test [4] were 35% and 88% (active), respectively. Also, the inhibition was 14% in test [2] and 1% in test [3]. Besides, the outcome in test [5], in test [6], in test [7] and in test [8] was inactive.

Consider `O=C(NOCCOc1ccccc1)c1ccccc1`, for which the figures for the growth inhibition in test [1] and in test [4] were 0% and 98% (active), respectively. The results for the inhibition in test [2] and in test [3] were 0% and -1%, respectively. Further, the result in test [5], in test [6], in test [7] and in test [8] was inactive.

Consider `O=S1(=O)C=C(c2ccccc2)CC1`, for which the growth inhibition is 44% in test [1] and 97% (active) in test [4]. The inhibition in test [2] is 57% (active); in test [3] it was -1%. The outcome in test [5], in test [6], in test [7] and in test [8] was inactive.

On to `CC(C)CCCC(C)(C)NC[C@@H](O)[C@H](Cc1ccccc1)NC(=O)c1cccc(CCC2CC2)c1`, for which the growth inhibition in test [1] is 52% (active); in test [4], 98% (active). Besides, the inhibition in test [2] was 100% (active); in test [3], 0%. In addition, the outcome in test [5], in test [6], in test [7] and in test [8] was inactive.

`O=C(Cn1c(SCc2cccc(F)c2F)cc(=O)c2ccccc21)N(Cc1ccc(-c2ccc(C(F)(F)F)cc2)cc1)C1CCN(CCO)CC1`: the growth inhibition in test [1] is 81% (active); in test [4], 89% (active). Moreover, the inhibition is 50% (active) in test [2] and 4% in test [3]. The outcome in test [5], in test [6], in test [7] and in test [8] was inactive.

Turning to `CN1CCN(CC(O)CNC(=O)Nc2ccc(Br)cc2)CC1` (stereo not given), the growth inhibition in test [1] and in test [4] was 100% (active) in each case. The inhibition is 5% in test [2] and -2% in test [3]. For the same compound, the result in test [5], in test [6], in test [7] and in test [8] was inactive.

On to `COc1ccc2nccc([C@@H](O)CN3CCC(NC(=O)C(c4cc5ccccc5o4)N4CCN(c5ccccc5OC)CC4)CC3)c2c1` (stereo not given in full), for which the growth inhibition is 83% (active) in test [1] and 99% (active) in test [4]. The inhibition is 14% in test [2] and -5% in test [3]. Also, the result in test [5], in test [6], in test [7] and in test [8] was inactive.

As to `NC(N)=NC(=O)Nc1cc(Cl)c(Cl)c(C(F)(F)F)c1`, the growth inhibition was 99% (active) in test [1] and 100% (active) in test [4]. In addition, the inhibition in test [2] was 6%; in test [3], -5%. In addition, the outcome in test [5], in test [6], in test [7] and in test [8] was inactive.

As for `O=C(NCC1CCN(Cc2cccc(C(F)(F)F)c2)C1)c1cc(-c2cccc(F)c2)cs1` (stereo not given), the growth inhibition was 5% in test [1] and 87% (active) in test [4]. Further, the inhibition was 19% in test [2] and -3% in test [3]. In addition, the outcome in test [5], in test [6], in test [7] and in test [8] was inactive.

On to `COc1ccc(C2C(C(=O)Nc3cc(Cl)c(OC)cc3OC)c3ccccc3C(=O)N2C)cc1` (stereo not given), for which the results for the growth inhibition in test [1] and in test [4] were 98% (active) and 101% (active), respectively. Further, the inhibition is 14% in test [2] and 4% in test [3]. The outcome in test [5], in test [6], in test [7] and in test [8] was inactive.

In the case of `O=c1cc(NCCCNCc2ccc(C(F)(F)F)cc2F)[nH]c2ccccc12`, the results for the growth inhibition in test [1] and in test [4] were 48% and 93% (active), respectively. In addition, the inhibition was 1% in test [2] and 8% in test [3]. Besides, the result in test [5], in test [6], in test [7] and in test [8] was inactive.

Regarding `Nc1ccc2c(N)c3ccccc3nc2c1`, the growth inhibition in test [1] is 74% (active); in test [4], 93% (active). The values for the inhibition in test [2] and in test [3] were 20% and -2%, respectively. For the same compound, the outcome in test [5], in test [6], in test [7] and in test [8] was inactive.

Regarding `OC(CNc1cccc(Cl)c1)Cn1c2ccc(Cl)cc2c2cc(Cl)ccc21` (stereo not given), the growth inhibition in test [1] is 33%; in test [4], 95% (active). Moreover, the inhibition is 8% in test [2] and 6% in test [3]. For the same compound, the result in test [5], in test [6], in test [7] and in test [8] was inactive.

For `COc1cc2c(=O)c(Cc3ccc(Cl)cc3)c(C)[nH]c2cc1F`, the growth inhibition is 28% in test [1] and 85% (active) in test [4]. For the same compound, the inhibition in test [2] is 13%; in test [3] it was 1%. The result in test [5], in test [6], in test [7] and in test [8] was inactive.

Regarding `C#CCNCc1ccc(-c2cccc(-c3nc4c(C)cccc4[nH]3)c2)cc1`, the growth inhibition was 32% in test [1] and 100% (active) in test [4]. For the same compound, the inhibition in test [2] is -4%; in test [3], 2%. In addition, the outcome in test [5], in test [6], in test [7] and in test [8] was inactive.

`CN1CCN(Cc2cccc(-c3cc4nccc(Nc5ccc(Oc6ccccc6)cc5)c4cc3Cl)c2)CC1`: the values for the growth inhibition in test [1] and in test [4] were 96% (active) and 101% (active), respectively. Besides, the inhibition was 10% in test [2] and -3% in test [3]. For the same compound, the result in test [5], in test [6], in test [7] and in test [8] was inactive.

For the compound `Cc1[nH]c2ccccc2c1CC1CCN(CC2CCN(C(=O)/C=C/c3ccc(Cl)c(Cl)c3)CC2)CC1`, the growth inhibition in test [1] was 14%; in test [4], 92% (active). In addition, the figures for the inhibition in test [2] and in test [3] were 34% and -3%, respectively. Moreover, the result in test [5], in test [6], in test [7] and in test [8] was inactive.

Consider `N#Cc1ccc(CN2CCC(Oc3ccc(NC(=O)c4cccs4)cc3)C2)cc1` (stereo not given), for which the growth inhibition was 65% (active) in test [1] and 82% (active) in test [4]. For the same compound, the inhibition is 5% in test [2] and 1% in test [3]. Further, the result in test [5], in test [6], in test [7] and in test [8] was inactive.
